# From PubChem BioAssay
# HIF-2a inh = HIF-2a reporter inhibitors, primary screen, luminescence, 786-0 RCC cells; AID 624352, 2012; 786-0 RCC cells HIF-2a reporter, luciferase luminescence, overnight; 0.72% of 360,000 active; inhibition, % at 18.8 µM;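 active means inhibition of the luminescence signal of 40% or more relative to plate controls, in a single-dose primary screen at 18.75 µM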
# TRPM1 prom inh = inhibitors of MITF-dependent TRPM1 promoter reporter, primary screen, cell-based, SK-MEL-5, single point, luciferase. SK-MEL-5 TRPM1 promoter luciferase, 24 h. inhibition, % at 12.5 µM. 0.83% of 330,000 active. AID 488899, 2010;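 active means mean inhibition across replicates of 60% or more, whatever share of single replicates reaches that level; inconclusive means some that reach 60%, reason not given; inactive means mean inhibition across replicates below 60%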
# KKLEB cytotox = cytotoxicity in KKLEB CF airway cells, primary screen, cytotoxicity control for CF NF-kB inhibitor project, cell-based, uHTS, fluorescence assay plates; 0.36% of 360,000 active; activity change (cytotoxicity), % at 5 µM; KKLEB CF airway cells viability, ATPlite luminescence, overnight; stronger effect = lower value; cells stimulated with P. aeruginosa culture filtrate; AID 602141, 2011;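 active means corrected activity change at or below -50% at 5 µM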
# Shn3 inh set2 = reduction of Shn3 3'UTR firefly luciferase signal, primary screen, Schnurri-3 inhibitor project, cell-based, Clone20 osteoblasts, set 2 | Clone20 osteoblast Shn3 3'UTR firefly luciferase, 24 h | 0.52% of 360,000 active | inhibition, % at 12.5 µM;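 active means mean inhibition of at least 75% with every replicate also reaching 75%; inconclusive means mean inhibition at least 75% but some replicate below; inactive means mean inhibition below 75%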
# CF NFkB inh = inhibitors of PAF-induced NF-kB signaling, primary screen, cell-based, GFP fluorescence, uHTS. inhibition, % at 5 µM. 0.86% of 360,000 active. KKLEB NF-kB-GFP reporter, GFP fluorescence overnight. AID 588850, 2011;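 active means at least 50% inhibition at 5 µM, scaled per plate between neutral and stimulator controls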;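 further: PAF is a Pseudomonas aeruginosa culture filtrate used as stimulus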
# Peg3 prom inh = Peg3 promoter-driven luciferase inhibitors, primary screen, cell-based, HeLa, luciferase luminescence. HeLa PEG-Prom luciferase reporter, overnight. inhibition, % at 20 µM. 1.7% of 360,000 active. AID 588405, 2011;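 active means inhibition of at least 50% at 20 µM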
# Mdm2-MdmX confirm = retested Mdm2-MdmX interaction blockers, confirmation, cell-based, luminescence, single concentration, set 2; shares compounds with HIF-2a inh; SaOS-2 split-luciferase Mdm2/MdmX complementation; inhibition, % at 8 µM; 99% of 740 active;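 active means mean inhibition of the luminescence signal across two replicates at or above 26 percent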
# Target sequence (O15151 whole entry, looked up): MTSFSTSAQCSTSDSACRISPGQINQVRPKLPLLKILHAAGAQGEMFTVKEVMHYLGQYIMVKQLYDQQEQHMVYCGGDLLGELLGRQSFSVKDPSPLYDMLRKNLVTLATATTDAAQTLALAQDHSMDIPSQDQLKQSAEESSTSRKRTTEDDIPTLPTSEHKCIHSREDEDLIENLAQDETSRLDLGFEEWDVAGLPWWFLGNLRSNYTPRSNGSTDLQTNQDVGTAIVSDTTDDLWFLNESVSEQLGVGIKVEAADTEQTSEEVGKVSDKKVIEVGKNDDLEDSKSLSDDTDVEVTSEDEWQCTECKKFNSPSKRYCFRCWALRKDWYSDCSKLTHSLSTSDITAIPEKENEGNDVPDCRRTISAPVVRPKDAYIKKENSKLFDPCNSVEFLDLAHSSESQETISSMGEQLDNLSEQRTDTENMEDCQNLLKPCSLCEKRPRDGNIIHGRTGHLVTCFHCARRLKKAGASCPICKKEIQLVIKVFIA
# Target sequence (Q00987 whole entry, looked up): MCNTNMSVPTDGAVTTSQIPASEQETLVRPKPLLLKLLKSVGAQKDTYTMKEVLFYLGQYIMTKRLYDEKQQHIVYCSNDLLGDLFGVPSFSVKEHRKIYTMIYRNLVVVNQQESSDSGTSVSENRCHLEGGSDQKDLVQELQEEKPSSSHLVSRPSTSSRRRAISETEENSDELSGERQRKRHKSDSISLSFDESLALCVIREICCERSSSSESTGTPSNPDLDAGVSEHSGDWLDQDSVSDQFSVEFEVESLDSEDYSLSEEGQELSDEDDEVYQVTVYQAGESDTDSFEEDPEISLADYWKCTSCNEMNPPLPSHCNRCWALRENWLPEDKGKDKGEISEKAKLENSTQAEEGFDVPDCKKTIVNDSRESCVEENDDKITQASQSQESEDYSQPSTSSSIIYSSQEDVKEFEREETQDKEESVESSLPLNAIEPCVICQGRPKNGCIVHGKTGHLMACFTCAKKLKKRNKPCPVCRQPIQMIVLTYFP
# HIF-2a conf = HIF-2a reporter inhibitor retest, confirmation, luminescence, 786-0 RCC cells; AID 651580, 2012; shares compounds with HIF-2a inh; HIF-2a luciferase reporter luminescence, overnight; 56% of 1,800 active; inhibition, % at 18.8 µM;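 active means mean inhibition across four replicates of at least 40 percent at the single tested concentration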
# HIF-1a cs = HIF-1a luciferase reporter signal reduction – MiaPaCa-2 cells, single concentration, counter-screen for HIF-2a inhibitor project, confirmation; shares compounds with HIF-2a inh; MiaPaCa-2 HIF-1a luciferase reporter, desferoxamine, overnight; inhibition, % at 18.8 µM; 72% of 1,800 active;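 active means mean inhibition of the reporter signal across four replicates at the single tested dose of 50% or more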
# Numbers stand for hits; . = inactive; ? = inconclusive; / = no result shown. Compounds with a hit are over-represented: about 2.8% of the library has one in this group of screens.
SMILES,HIF-2a inh,TRPM1 prom inh,KKLEB cytotox,Shn3 inh set2,CF NFkB inh,Peg3 prom inh,HIF-2a conf,HIF-1a cs,others
O=C1c2ccc(Oc3cccc([N+](=O)[O-])c3)cc2C(=O)N1c1ccccn1,.,.,.,.,.,.,/,/,
O=C(C#Cc1ccccc1)c1ccc([N+](=O)[O-])cc1,40,69,.,95,.,108,.,89,Mdm2-MdmX confirm=103
Cc1cccc(C2(c3cccc(C)c3)CC2C(=O)Nc2ccc([N+](=O)[O-])cc2O)c1 (stereo not given),.,66,-62,.,58,54,/,/,Mdm2-MdmX confirm=100
N[C@@H](CO)c1nnc([C@H](Cc2ccc(O)cc2)NC(=O)C2CCNCC2)o1,.,.,.,.,.,.,/,/,
O=C(CSc1nnc(-c2ccccc2)o1)Nc1ccccc1F,49,/,.,.,.,.,66,61,
Nc1ccc(C(=O)n2c3ccccc3c3ccccc32)cc1,77.9,.,.,.,.,.,91.8,85.0,
COc1ccc(OCc2cccc(C(=O)NN)c2)cc1,61,.,.,.,.,.,70,.,
Cc1cccc(N2C(=O)c3ccccc3C2=O)n1,.,.,.,.,.,.,/,/,
COC(=O)[C@@]1(Cc2ccc(F)cc2)[C@H]2C(CC(=O)C(=O)N3CCCC3)C(=O)C[C@H]2CN1C(=O)c1ccccc1 (stereo not given in full),.,/,/,/,/,/,/,/,
COc1ccccc1NS(=O)(=O)c1ccc(C)c(C(=O)NC2CCN(Cc3ccccc3)CC2)c1,.,.,.,.,.,.,/,/,
CN1CCc2c(sc(NC(=O)c3ccc4ccccc4c3)c2C(N)=O)C1,.,.,.,.,.,.,/,/,
CN1CCC(NCCC(c2ccc(F)cc2)c2ccc(Cl)cc2)CC1 (stereo not given),.,80.1,.,.,.,93.7,/,/,Mdm2-MdmX confirm=103.5
CS/C(=N\S(=O)(=O)c1ccccc1)c1ccccc1,.,.,.,.,.,.,/,/,
Cc1cc(F)ccc1S(=O)(=O)Nc1ccccc1C(=O)Nc1ccccc1-c1nc2ccccc2[nH]1,.,?,-59,91,74,96,/,/,Mdm2-MdmX confirm=97
COc1ccccc1C(C)NC(=O)c1ccc(NC(=O)CC2SC(N3CCCC3)=NC2=O)cc1 (stereo not given),.,.,.,.,.,.,/,/,
O=C(NCc1cccnc1)/C(=C\c1ccc(-c2ccc(Cl)c(Cl)c2)o1)S(=O)(=O)c1ccccc1,97,90,-98,98,99,102,99,106,
O=C1CC2(CCN(S(=O)(=O)c3ccccc3F)CC2)Oc2ccccc21,.,.,.,.,.,.,/,/,
CCCCNC(=O)C1(C)CCN1Cc1ccc(C(=O)OCC)cc1 (stereo not given),.,/,.,.,.,.,/,/,
Cc1ccc(C(=O)/C=C/c2ccc(F)cc2)o1,.,.,.,.,.,.,/,/,
O=C(c1cccs1)N1CCN=C1SCc1ccc(F)cc1,52.0,.,.,.,.,.,.,.,
COc1ccc(OCc2cccc(C(=O)Nn3cc([N+](=O)[O-])cn3)c2)cc1,62,.,.,.,.,.,84,.,
CNC(=O)c1[nH]cnc1C(=O)Nc1ccccc1,.,.,.,.,.,.,/,/,
O=C(CCCN1C(=O)S/C(=C\c2ccccc2)C1=O)NNC(=O)c1ccccc1O,91,71,.,.,.,.,90,97,
O=C(C1CCCCC1)N1C[C@@H](O)[C@H](n2cc(-c3ccc(F)cc3)nn2)C[C@@H]1c1ccccc1,.,/,.,.,.,.,/,/,
CCC(=O)Nc1cccc(C(=O)/C=C/c2cc(Br)ccc2OC)c1,83.8,91.0,.,.,.,103.6,84.2,105.7,Mdm2-MdmX confirm=102.7
SMILES,HIF-2a inh,TRPM1 prom inh,KKLEB cytotox,Shn3 inh set2,CF NFkB inh,Peg3 prom inh,HIF-2a conf,HIF-1a cs,others
CNC[C@H](Cc1ccccc1)NC[C@@H](Cc1cccc2ccccc12)NCCc1ccc(C)cc1,.,.,-50,.,.,97,/,/,Mdm2-MdmX confirm=101
Cc1ccc(-c2nc(CSCC(=O)N3CCCC3)c(C)o2)cc1,.,.,.,.,.,.,/,/,
O=C(CCN1C(=O)/C(=C/c2ccccc2)SC1=S)N[C@@H](CO)Cc1ccccc1,50,.,.,.,.,80,/,/,Mdm2-MdmX confirm=98
COc1ccc(/C=N/n2cnc3c([nH]c4ccc(F)cc43)c2=O)cc1CN1CCCC1,.,86,.,.,.,91,/,/,Mdm2-MdmX confirm=100
COc1ccccc1/C=C/C1(C(=O)NC2CCCC2)CC(=O)N1c1ccc(C)cc1 (stereo not given),.,.,.,.,.,.,/,/,
Cc1ccc(NC(=O)c2nc(S(=O)(=O)Cc3ccccc3C)ncc2Cl)cc1C,93,78,-98,96,99,108,/,/,Mdm2-MdmX confirm=103
COc1ccccc1NC(=O)c1nc(S(=O)(=O)Cc2ccccc2)ncc1Cl,89,91,-85,99,83,105,83,104,Mdm2-MdmX confirm=101
Cc1cc(Br)ccc1NC(=O)CN(C)C(=O)C1CSC2(C)CCC(=O)N12 (stereo not given),.,.,.,.,.,.,/,/,
CC(=O)c1ccc(NC(=O)c2ccc([N+](=O)[O-])o2)cc1,.,.,.,.,.,.,/,/,
COc1ccc(N(C(=O)Cc2cccs2)C(C(=O)NC2CCCC2)c2ccncc2)cc1OC (stereo not given),.,.,.,.,.,.,/,/,
O=c1c(Cl)c(Cl)cnn1-c1ccccc1,94,88,-81,.,97,115,98,104,
CC(C)c1nnc(NC(=O)c2nc(S(=O)(=O)Cc3ccc(F)cc3)ncc2Cl)s1,64,75,-101,98,89,106,66,107,Mdm2-MdmX confirm=103
NC(=O)C1CCN(c2ccc3c(c2)S(=O)(=O)c2ccccc2C3=O)CC1,.,.,.,.,.,.,/,/,
CC(C)c1nnc(NC(=O)c2nc(S(=O)(=O)Cc3ccccc3)ncc2Cl)s1,92,83,-87,94,100,105,/,/,Mdm2-MdmX confirm=102
CCCCNC(=O)C1c2ccccc2OCC(=O)N1CC(F)(F)F (stereo not given),.,/,/,/,/,/,/,/,
O=C(COC(=O)c1ccccc1F)NCc1ccc2c(c1)OCO2,.,.,.,.,.,.,/,/,
Cc1c(Cl)sn(-c2ccc(Cl)cc2)c1=O,47.7,97.0,-89.5,90.7,78.6,107.6,/,/,Mdm2-MdmX confirm=101.7
Cc1ccc(CS(=O)(=O)c2ncc(Cl)c(C(=O)Nc3nnc(C(C)C)s3)n2)cc1,76,79,-86,95,85,110,88,106,
